Records with an inconclusive call do not appear. Activity calls are given as the source filed them. Calls follow the shape of the dose curve; as a rule, active = well fitted curve in the direction sought with a large enough effect; inconclusive = small, poorly fitted or top-dose-only effect, or another doubt; inactive = no such curve, though single readings can be large; an effect the other way counts as inactive or inconclusive.
Tests used:
[1] = Quantitative High-Throughput drug screen in 47 multiple myeloma cell lines against the NCATS MIPE library collection: KMS34_JCRB cell viability assay (AID 1918985); also: nearly all actives have a fitted effect of over 40% in size; also: potency is read from the fitted curve at half-maximal effect
Outline: (§1)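 500 cells/well per myeloma line exposed to pinned MIPE 4.0 compounds for 48 h at 37 °C, 5% CO2. Viability read as ATP by CellTiter-Glo luminescence, normalised to DMSO-only (100%) and media-only (0%) wells.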

[2] = Quantitative High-Throughput drug screen in 47 multiple myeloma cell lines against the NCATS MIPE library collection: SKMM1_PLB cell viability assay (AID 1919863); settings: SKMM1 myeloma viability, CellTiter-Glo ATP, 48 h; viability: active compounds read low; also: nearly all actives have a fitted effect of over 35% in size; also: potency is read from the fitted curve at half-maximal effect; as to viability: series mostly up to about 46 µM
Outline: as §1

[3] = Quantitative High-Throughput drug screen in 47 multiple myeloma cell lines against the NCATS MIPE library collection: XG6_PLB cell viability assay (AID 1919865); also: nearly all actives have a fitted effect of over 40% in size; also: potency is read from the fitted curve at half-maximal effect
Outline: as §1

[4] = Quantitative High-Throughput drug screen in 47 multiple myeloma cell lines against the NCATS MIPE library collection: PCM6_Riken cell viability assay (AID 1919870); also: nearly all actives have a fitted effect of over 30% in size; also: potency is read from the fitted curve at half-maximal effect
Outline: as §1

[5] = Quantitative High-Throughput drug screen in 47 multiple myeloma cell lines against the NCATS MIPE library collection: RPMI8226_ATCC cell viability assay (AID 1919871); also: nearly all actives have a fitted effect of over 30% in size; also: potency is read from the fitted curve at half-maximal effect
Outline: as §1

[6] = Quantitative High-Throughput drug screen in 47 multiple myeloma cell lines against the NCATS MIPE library collection: PE2_PLB cell viability assay (AID 1919869); also: nearly all actives have a fitted effect of over 35% in size; also: potency is read from the fitted curve at half-maximal effect
Outline: as §1

[7] = Quantitative High-Throughput drug screen in 47 multiple myeloma cell lines against the NCATS MIPE library collection: KMS11_JCRBsus cell viability assay (AID 1919873); also: nearly all actives have a fitted effect of over 50% in size; also: potency is read from the fitted curve at half-maximal effect
Outline: as §1

[8] = Quantitative High-Throughput drug screen in 47 multiple myeloma cell lines against the NCATS MIPE library collection: OCIMY7_PLB cell viability assay (AID 1918987); also: nearly all actives have a fitted effect of over 65% in size; also: potency is read from the fitted curve at half-maximal effect
Outline: as §1

[9] = Quantitative High-Throughput drug screen in 47 multiple myeloma cell lines against the NCATS MIPE library collection: XG1_PLB cell viability assay (AID 1919866); also: nearly all actives have a fitted effect of over 35% in size; also: potency is read from the fitted curve at half-maximal effect
Outline: as §1

[10] = Quantitative High-Throughput drug screen in 47 multiple myeloma cell lines against the NCATS MIPE library collection: OCIMY5_PLB cell viability assay (AID 1918988); also: nearly all actives have a fitted effect of over 65% in size; also: potency is read from the fitted curve at half-maximal effect
Outline: as §1

[11] = Quantitative High-Throughput drug screen in 47 multiple myeloma cell lines against the NCATS MIPE library collection: VP6_DJ cell viability assay (AID 1919867); also: nearly all actives have a fitted effect of over 40% in size; also: potency is read from the fitted curve at half-maximal effect
Outline: as §1

[12] = molecular target: Cytochrome P450 2D6 (Homo sapiens) (UniProt P10635); assay: qHTS for inhibitors of CYP2D6 against the NCATS DSHEA and TCM libraries (AID 1919972); settings: CYP2D6 enzymatic inhibition, luminescence qHTS; also: potency is read from the fitted curve at half-maximal effect
Outline: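 Luminescent P450-Glo read-out of CYP2D6 turnover of a luciferin substrate after NADPH-driven reaction of 30-45 min at room temperature. Compounds were first preincubated 15 min with enzyme at titrated concentrations; quinidine was the intraplate control.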

[13] = molecular target: Cytochrome P450 2C19 (Homo sapiens) (UniProt P33261); assay: qHTS for inhibitors of CYP2C19 against the NCATS DSHEA and TCM libraries (AID 1919974); settings: CYP2C19 enzyme inhibition, luminescence qHTS;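 also: luminescence from luciferin released by CYP2C19 oxidation of a pro-luciferin substrate; potency is read from the fitted curve at half-maximal effect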
Outline: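 Luminescent P450-Glo format: compounds preincubated 15 min with enzyme and luciferin substrate, reaction run 30-45 min after NADPH regeneration solution. Intraplate controls: ketoconazole for CYP3A4 and CYP2C19, sulfaphenazole for CYP2C9.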

[14] = KB-3-1 P-gp reporter qHTS against the NCATS DSHEA and TCM libraries (AID 1919975); also: 0% is about no effect
Outline: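 CellTiter-Glo luminescence viability readout; KB-3-1 parental cells, 500/well, attached ~4 h, then compound for ~72 h, 37C, 5% CO2. Bortezomib intraplate control.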

[15] = molecular target: Cytochrome P450 1A2 (Homo sapiens) (UniProt P05177); assay: qHTS for inhibitors of CYPIA2 against the NCATS DSHEA and TCM libraries (AID 1919976); settings: recombinant CYP1A2 enzyme activity, luminescence; also: potency is read from the fitted curve at half-maximal effect
Outline: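 Human CYP1A2 with pro-luciferin substrate (typically 100 mM KPO4), 15 min preincubation with compound, then 1x NADPH regeneration for 30-45 min at room temperature in the dark. Luciferin quantified by luciferase luminescence; furafylline intraplate control.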

[16] = KB-8-5-11 P-gp reporter qHTS against the NCATS DSHEA and TCM libraries (AID 1919977); also: 0% is about no effect
Outline: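 CellTiter-Glo luminescence after ~72 h exposure at 37C gave viability of KB-8-5-11 cells, the P-gp-overexpressing subline. Substances were titrated; colchicine was omitted from assay medium.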

[17] = qHTS Counterscreen for compound interference against the NCATS DSHEA and TCM libraries (AID 1919978); settings: firefly luciferase detection reagent interference, luminescence;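 also: compounds preincubated with 1 µM D-luciferin or buffer before detection reagent; % of control where 0% means no effect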
Outline: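 Luminescence counterscreen for detection-kit interference: compounds at 19.5 nM–39.8 uM final, 15 min RT with 1 uM D-luciferin or buffer only; detection reagent added, 30 min RT, then read.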

[18] = Dual reporter qHTS for agonist of Pregnane X Receptor (hPXR) against the NCATS DSHEA and TCM libraries: Fluorescence readout (AID 1920058); also: 0% is about no effect
Outline: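 hPXR-Luc HepG2 cells, 2000/well in charcoal-stripped serum, attached 5 h, dosed for ~24 h at 37 °C. Fluorescence read is CellTiter-Fluor viability (Ex/Em 405/540 nm); rifampicin positive, tetraoctyl ammonium bromide (92 µM) cytotoxicity controls.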

[19] = molecular target: Nuclear receptor subfamily 1 group I member 2 (Homo sapiens) (UniProt O75469); assay: Dual reporter qHTS for antagonist of Pregnane X Receptor (hPXR) against the NCATS DSHEA and TCM libraries: Luminescence Readout (AID 1920060);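 also: HepG2 cells carrying hPXR luciferase reporter stimulated with rifampicin at 2 µM; 0% is about no effect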
Outline: (§2)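 In antagonist mode, 2 uM rifampicin was added to hPXR-Luc HepG2 cells alongside test substances, incubated 24 h at 37 C; luminescence gave reporter activity, and CellTiter-Fluor fluorescence (405/540 nm) gave viability.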

[20] = Dual reporter qHTS for antagonist of Pregnane X Receptor (hPXR) against the NCATS DSHEA and TCM libraries: Fluorescence Readout (AID 1920061); also: 0% is about no effect
Outline: as §2

Cytochrome P450 1A2 (Homo sapiens), sequence (P05177 whole entry, looked up): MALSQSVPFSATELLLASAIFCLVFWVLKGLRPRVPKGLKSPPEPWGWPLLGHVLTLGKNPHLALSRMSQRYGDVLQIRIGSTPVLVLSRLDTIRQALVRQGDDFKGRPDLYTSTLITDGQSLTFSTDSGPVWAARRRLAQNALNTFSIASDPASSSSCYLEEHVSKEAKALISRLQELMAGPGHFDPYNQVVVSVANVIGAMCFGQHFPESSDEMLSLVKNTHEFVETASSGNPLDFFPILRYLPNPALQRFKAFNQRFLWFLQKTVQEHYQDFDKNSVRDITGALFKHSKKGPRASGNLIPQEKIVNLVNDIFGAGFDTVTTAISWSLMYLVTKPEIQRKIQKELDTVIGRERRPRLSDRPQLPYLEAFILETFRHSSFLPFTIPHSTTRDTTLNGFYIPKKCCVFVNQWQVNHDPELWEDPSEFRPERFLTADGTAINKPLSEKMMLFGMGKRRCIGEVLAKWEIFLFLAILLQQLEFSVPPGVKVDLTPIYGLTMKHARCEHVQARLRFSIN
Cytochrome P450 2C19 (Homo sapiens), sequence (P33261 whole entry, looked up): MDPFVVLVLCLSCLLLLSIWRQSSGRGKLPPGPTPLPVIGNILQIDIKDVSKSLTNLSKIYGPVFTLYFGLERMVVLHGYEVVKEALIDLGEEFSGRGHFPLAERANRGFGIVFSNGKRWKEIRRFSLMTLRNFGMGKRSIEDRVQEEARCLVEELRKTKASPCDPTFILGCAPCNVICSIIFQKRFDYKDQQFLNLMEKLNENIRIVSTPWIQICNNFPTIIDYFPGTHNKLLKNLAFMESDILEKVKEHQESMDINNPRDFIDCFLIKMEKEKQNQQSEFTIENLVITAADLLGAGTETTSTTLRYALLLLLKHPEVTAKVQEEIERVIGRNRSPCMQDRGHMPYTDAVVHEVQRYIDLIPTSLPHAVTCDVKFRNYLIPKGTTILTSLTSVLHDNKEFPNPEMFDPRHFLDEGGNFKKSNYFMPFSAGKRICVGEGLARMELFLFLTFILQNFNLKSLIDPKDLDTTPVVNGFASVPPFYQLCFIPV
Nuclear receptor subfamily 1 group I member 2 (Homo sapiens), sequence (O75469 whole entry, looked up): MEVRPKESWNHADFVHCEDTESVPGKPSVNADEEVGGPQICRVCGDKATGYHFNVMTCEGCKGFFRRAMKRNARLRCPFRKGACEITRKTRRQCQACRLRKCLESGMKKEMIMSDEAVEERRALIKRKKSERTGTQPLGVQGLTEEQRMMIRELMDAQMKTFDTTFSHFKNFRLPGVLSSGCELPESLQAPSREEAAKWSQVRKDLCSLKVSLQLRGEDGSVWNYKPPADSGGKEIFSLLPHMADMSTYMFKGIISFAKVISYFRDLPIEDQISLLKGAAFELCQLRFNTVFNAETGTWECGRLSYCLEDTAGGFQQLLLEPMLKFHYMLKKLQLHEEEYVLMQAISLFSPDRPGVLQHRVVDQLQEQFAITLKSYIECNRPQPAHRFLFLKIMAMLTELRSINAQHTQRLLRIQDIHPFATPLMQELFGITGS
Cytochrome P450 2D6 (Homo sapiens), sequence (P10635 whole entry, looked up): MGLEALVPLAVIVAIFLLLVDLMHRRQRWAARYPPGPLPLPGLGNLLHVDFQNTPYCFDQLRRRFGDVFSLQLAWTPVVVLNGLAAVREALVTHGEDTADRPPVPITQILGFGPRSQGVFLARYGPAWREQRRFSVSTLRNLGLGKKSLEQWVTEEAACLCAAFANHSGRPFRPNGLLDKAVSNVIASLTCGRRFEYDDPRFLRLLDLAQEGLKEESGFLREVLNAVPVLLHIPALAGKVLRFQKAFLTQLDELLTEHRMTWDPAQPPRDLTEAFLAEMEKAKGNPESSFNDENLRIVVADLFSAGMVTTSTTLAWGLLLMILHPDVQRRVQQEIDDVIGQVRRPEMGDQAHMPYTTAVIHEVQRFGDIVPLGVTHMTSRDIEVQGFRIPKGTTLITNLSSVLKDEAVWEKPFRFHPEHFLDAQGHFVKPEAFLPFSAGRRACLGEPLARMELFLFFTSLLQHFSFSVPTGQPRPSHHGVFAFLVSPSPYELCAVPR

COC1(CS(=O)c2ccccc2)CCN(CCc2c[nH]c3ccc(F)cc23)CC1 (stereo unspecified)
active: Potency [3] 16600 nM | Potency [5] 7430 nM
inactive: Potency [1] | viability [2] 116% | Potency [4]

CC(C)CC(N(C)C)C1(c2ccc(Cl)cc2)CCC1 (stereo unspecified)
inactive: Potency [1] | Potency [3] | Potency [6]
active: Potency [7] 18700 nM

CNCC(O)c1ccc(O)cc1 (stereo unspecified)
inactive: Potency [1] | Potency [8] | Potency [9] | Potency [6] | Potency [5] | Potency [7]

C#CCN(C)[C@H](C)Cc1ccccc1
inactive: Potency [1] | Potency [9] | Potency [6]
active: Potency [2] 16600 nM

COc1ccc(C(CN(C)C)C2(O)CCCCC2)cc1 (stereo unspecified)
inactive: Potency [1] | Potency [6] | Potency [5] | Potency [7]

Cn1c(CCCC(=O)O)nc2cc(N(CCCl)CCCl)ccc21
active: Potency [8] 6620 nM | Potency [10] 8330 nM | Potency [3] 14800 nM | Potency [9] 14800 nM | Potency [6] 8330 nM
inactive: Potency [11] | Potency [7]

COC[C@@H](NC(C)=O)C(=O)NCc1ccccc1
inactive: Potency [1] | Potency [10] | viability [2] 103% | Potency [3] | Potency [9] | Potency [11] | Potency [4] | Potency [5] | Potency [7]

COc1ccc(C(=O)c2c(C)n(CCN3CCOCC3)c3ccccc23)cc1
inactive: Potency [3] | Potency [9] | Potency [11] | Potency [6] | Potency [4] | Potency [5] | Potency [7]

CC(C)=CCOc1c2occc2cc2ccc(=O)oc12
active: Potency [12] 1780 nM | Potency [13] 12600 nM | Potency [15] 1260 nM
inactive: outcome [14] | outcome [16] | max response [17] 2.08% | outcome [18] | outcome [19] | outcome [20]

C=C(C)[C@H]1Cc2c(ccc3c2O[C@@H]2COc4cc(OC)c(OC)cc4[C@@H]2C3=O)O1
active: Potency [8] 1050 nM | Potency [10] 833 nM | Potency [3] 526 nM | Potency [9] 264 nM | Potency [11] 166 nM | Potency [6] 372 nM | Potency [7] 332 nM

C[C@@H]1O[C@@H](O[C@H]2C[C@@H](O)[C@]3(CO)[C@H]4[C@H](O)C[C@]5(C)[C@@H](C6=CC(=O)OC6)CC[C@]5(O)[C@@H]4CC[C@]3(O)C2)[C@H](O)[C@H](O)[C@H]1O
active: Potency [1] 59 nM | Potency [8] 14.8 nM | Potency [10] 23.5 nM | Potency [2] 59 nM | Potency [3] 18.7 nM | Potency [9] 7.4 nM | Potency [11] 16.6 nM | Potency [6] 33.2 nM | Potency [4] 18.7 nM | Potency [7] 93.5 nM

C[C@@H]1[C@@H](C(=O)C[C@H]2O[C@@H]3O[C@]4(C)CC[C@@H]5[C@H](C)CC[C@@H]([C@H]2C)[C@@]35OO4)O[C@@H]2O[C@]3(C)CC[C@H]4[C@H](C)CC[C@@H]1[C@@]24OO3
active: Potency [1] 235 nM | Potency [8] 74.3 nM | Potency [10] 332 nM | Potency [2] 743 nM | Potency [6] 264 nM | Potency [5] 833 nM

NCC1(CC(=O)O)CCCCC1
active: Potency [4] 16600 nM
inactive: viability [2] 140% | Potency [6] | Potency [5] | Potency [7]

CN1CCN(C(=O)O[C@H]2c3nccnc3C(=O)N2c2ccc(Cl)cn2)CC1
inactive: Potency [1] | Potency [8] | Potency [3] | Potency [9] | Potency [11] | Potency [6] | Potency [4] | Potency [5] | Potency [7]

CC(O)(CS(=O)(=O)c1ccc(F)cc1)C(=O)Nc1ccc(C#N)c(C(F)(F)F)c1 (stereo unspecified)
inactive: Potency [5] | Potency [7]
active: Potency [8] 743 nM | Potency [10] 332 nM | Potency [3] 93.5 nM | Potency [9] 166 nM | Potency [11] 743 nM | Potency [6] 418 nM | Potency [4] 590 nM

C[C@@H]1[C@@H](CC(C[C@H]2O[C@@H]3O[C@]4(C)CC[C@@H]5[C@H](C)CC[C@@H]([C@H]2C)[C@@]35OO4)C[S+](=O)([O-])c2ccc(COC(=O)N(C)C)cc2)O[C@@H]2O[C@]3(C)CC[C@H]4[C@H](C)CC[C@@H]1[C@@]24OO3 (stereo partly specified)
active: Potency [1] 74.3 nM | Potency [8] 83.3 nM | Potency [10] 209 nM | Potency [2] 166 nM | Potency [3] 264 nM | Potency [9] 296 nM | Potency [11] 372 nM | Potency [6] 264 nM | Potency [4] 418 nM | Potency [5] 296 nM | Potency [7] 148 nM

Cc1cc(SCc2sc(-c3ccc(C(F)(F)F)c(F)c3)nc2C)ccc1OCC(=O)O
active: Potency [8] 20900 nM | Potency [10] 13200 nM | Potency [6] 26400 nM | Potency [4] 20900 nM | Potency [5] 18700 nM

O=c1[nH]c2ccccc2n1CCCN1CCC(n2c(=O)[nH]c3cc(Cl)ccc32)CC1
active: Potency [3] 20900 nM | Potency [11] 13200 nM | Potency [4] 2960 nM
inactive: viability [2] 125%

CN(C)CCc1ccc(O)cc1
inactive: Potency [1] | Potency [8] | Potency [10] | viability [2] 107% | Potency [9] | Potency [4] | Potency [5] | Potency [7]
active: Potency [11] 6620 nM | Potency [6] 9350 nM

From PubChem BioAssay (NCATS)
